Screens (PubChem BioAssay)
RE007 growth inh: less growth of the S. pombe RE007 Vpr strain | 360,000 compounds, 0.21% hits | AID 651644 | S. pombe RE007 Vpr strain, BacTiter-Glo ATP luminescence, 24 h | Potency, µM (titrated, usually from 92.2 µM), actives largely listed as inhibitors; active means well fitted falling curve with a large enough effect; inconclusive means small, poorly fitted or top-dose-only effect; inactive means no such curve, though single readings can be large or run the other way; further: nearly all actives have a fitted effect of over 50% in size
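Fission yeast strain RE007, carrying one chromosomally integrated HIV-1 vpr copy, was seeded at OD 0.01 in PMG+AL medium with 23 nL pinned compound. After 24 h at 30 °C and 99% humidity, viability was read by BacTiter-Glo luminescence.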
HCMV inh: blocks human cytomegalovirus replication; 410,000 compounds, 4.5% hits; activity change, negative = inhibition, % at 57.5 µM; AID 1259415; HFF cells, HCMV-luciferase reporter, 72 h; stronger effect = lower value; in the data active means activity change below about -60%; inconclusive means no clear call, values can overlap the other calls; inactive means above about -39%
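Compounds were evaluated in HFFs infected with an HCMV luciferase reporter virus (MOI 1 PFU/cell). Luciferase in lysates collected 72 h post infection served as the replication measure.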
FBPA Giardia inh: inhibitors of Giardia lamblia fructose-1,6-bisphosphate aldolase; A8B2U2; purified Giardia FBPA; Potency, µM (top dose mostly 59.6 µM), most hits filed as inhibitors; 290,000 compounds, 0.71% hits; AID 2451; further: nearly all actives have a fitted effect of over 55% in size
Target sequence (A8B2U2 whole entry, looked up): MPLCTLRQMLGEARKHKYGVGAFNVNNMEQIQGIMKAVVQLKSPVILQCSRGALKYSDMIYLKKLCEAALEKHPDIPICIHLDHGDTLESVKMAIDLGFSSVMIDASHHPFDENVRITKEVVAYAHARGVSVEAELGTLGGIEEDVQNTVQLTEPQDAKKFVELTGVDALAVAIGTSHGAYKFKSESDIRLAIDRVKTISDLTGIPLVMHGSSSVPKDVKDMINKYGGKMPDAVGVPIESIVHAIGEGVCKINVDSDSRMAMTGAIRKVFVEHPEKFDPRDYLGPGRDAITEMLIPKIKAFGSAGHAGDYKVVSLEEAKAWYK
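Giardia FBPA (40 nM reagent) was preincubated 10 min at RT with compound (up to 57.5 uM final), then substrate plus GAPDH/TPI/NAD/arsenate coupling system with diaphorase/resazurin was added; resorufin fluorescence (525/598 nm) was read after 20 min.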
Sm TGR block: blocks Schistosoma mansoni thioredoxin glutathione reductase. 360,000 compounds, 3% hits. Potency, µM (doses to about 114 µM), usual class: inhibitors. purified TGR, DTNB reduction, TNB absorbance 405 nm; further: nearly all actives have a fitted effect of over 60% in size
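Kinetic colorimetric format: TGR-catalysed, NADPH-driven DTNB reduction monitored via TNB absorbance. Enzyme dispensed at 20 nM; compound exposure 15 min at room temperature before reaction start.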
Tb PYK inh: T. brucei pyruvate kinase inhibition; 410,000 compounds, 0.12% hits; Q57TT1; TbPYK enzyme, Kinase-Glo Plus ATP luminescence, 45 min; Potency, µM (highest dose often 76.8 µM), most hits filed as inhibitors; further: nearly all actives have a fitted effect of over 50% in size
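TbPYK + substrate in 50 mM TEA pH 7.2, 100 mM KCl, 10 mM MgCl2, 0.05% BSA, 0.01% Tween-20; cpd pinned; ADP 130 uM final; 45 min RT; Kinase-Glo Plus 10 min; luminescence endpoint.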
FMDV inh: blocks foot and mouth disease virus; FMDV antiviral cell-based qHTS; 410,000 compounds, 1.2% hits; AID 1159524; Potency, µM (highest dose often 57.9 µM), usual class: inhibitors; calls by dose curve; tested in HEK293T cells; further: read-out not given here; nearly all actives have a fitted effect of over 45% in size
Hits are given with their value; i = inactive; ? = inconclusive; nt = no result given; [ ] = another dose, or the depositor's remark. A selection: hits, their analogues and other compounds. The true share with any hit is near 7.7%. Unless noted, the call rests on the fitted dose curve; in most records, active means well fitted curve in the direction sought with a large enough effect; inconclusive means small, poorly fitted or top-dose-only effect, or another doubt; inactive means no such curve, though single readings can be large; an effect the other way counts as inactive or inconclusive.

SMILES	RE007 growth inh	HCMV inh	FBPA Giardia inh	Sm TGR block	Tb PYK inh	FMDV inh
CC1Cc2ccccc2N1C(=O)CN1CCC(n2nnc3cc(C(F)(F)F)ccc32)CC1 (configuration not stated)	i	i	i	i	i	20µM
Cc1noc(C)c1-c1cncnc1NCc1cccnc1	nt	nt	i	nt	nt	i
CCCC(=O)Nc1c(C(=O)N2CCN(c3ccccc3)CC2)oc2ccccc12	nt	i	nt	i	i	i
CC(=O)N1CCC[C@H]1C(=O)NCC1Cc2cc(F)cc(-c3ccc(F)c(C)c3)c2O1 (some centres not stated)	nt	nt	nt	nt	nt	i
CO[C@H]1COC(=O)C/C=C\[C@H](C)[C@@H](NS(=O)(=O)c2ccc(C)cc2)COC(=O)CCC[C@@H]1C	nt	nt	i[12.9 µM]	nt	nt	nt
CCCCCCCCCC(=O)O[C@H]1CC[C@H]2[C@@H]3CCC4=CC(=O)CC[C@]4(C)[C@H]3CC[C@]12C	nt	nt	nt	nt	i	nt
CCCS(=O)(=O)NCc1c(C)ncc2c1CCN(C(=O)c1cccc(-c3ccccc3F)c1)C2	nt	nt	nt	nt	nt	i
CC(C)C[C@@H](CN1CCCC1CN1C(=S)NC[C@@H]1Cc1ccc(O)cc1)N1C[C@H](Cc2ccc(O)cc2)N(CCc2ccccc2)C1=S (some centres not stated)	i	-95	nt	nt	i	i
O=C1CC(N2CCCCCC2)C(=O)N1c1ccc(F)cc1 (configuration not stated)	10µM	i	i	10µM	i	i
CNc1oc(C)nc1S(=O)(=O)c1ccccc1	i	i	i	1.6µM	i	i
COc1ccc(N2C(=O)CC(N3CCN(c4ccc(S(=O)(=O)N5CCCC5)cc4)CC3)C2=O)cc1 (configuration not stated)	i	i	i	?	i	?
Cc1ccc(N/C=C/C(=O)c2ccc(C)cc2)cc1	i	i	i	i	i	i
O=C(Nc1cccc(S(=O)(=O)NC2=NCCC2)c1)c1cc(-c2ccco2)nc2ccccc12	i	i	i	17.8µM	i	i
CN(C)CCCNc1c2c(nc3ccccc13)CCC2	i	-94.9	i	i	i	i
CC1(C)Cc2c(C#N)c(N)sc(=S)c2CS1	i	i	?	31.6µM	?	i
CCCOC(=O)c1ccc(NC(=O)COC(=O)C2CCN(c3ccc(C(F)(F)F)cn3)CC2)cc1	i	i	nt	nt	i	i
COc1cccc(/C=N/Nc2ncnc3scc(-c4ccccc4)c23)c1O	?	-100	?	i	i	i
COc1ccc(-c2cc(OC(=O)c3ccccc3)c3c(C)oc(C)c3c(=O)c2)cc1OC	nt	i	nt	?	i	i
CC(N=Cc1cccc(O)c1O)c1ccccc1 (configuration not stated)	i	nt	?	5.6µM	?	?
COc1ccc(N2CCN(C(=O)CSc3nc4ccccc4c(=O)[nH]3)CC2)cc1	i	i	i	i	i	?
CCOc1ccc(C2C(=O)N(C3CCCCCC3)CC(=O)N2CCc2ccccc2)cc1OC (configuration not stated)	nt	?	nt	i	i	i
CC(=O)N1CCn2c3c(c4cc(C)ccc42)CCCC31 (configuration not stated)	i	i	i	i	i	i
Cc1nc(SCc2ccccc2C)n[nH]1	i	i	i	i	i	i
Cc1ccc2nc(N3C(=O)CNC3=S)sc2c1	?	-92	?	i	i	i
O=C(NCc1cccc(Cl)c1)O[C@H]1CC[C@@]23CCCN2C(=O)CCC[C@H]3[C@H]1Cc1ccccc1	nt	i	nt	nt	nt	nt
SMILES	RE007 growth inh	HCMV inh	FBPA Giardia inh	Sm TGR block	Tb PYK inh	FMDV inh
Cc1ccccc1NC(=O)C(=O)NCC1(c2ccccc2)CCCC1	nt	i	nt	i	i	i
Cc1cc(C)cc(NS(=O)(=O)c2c(C)nc3scc(C)n3c2=O)c1	nt	i	nt	?	i	i
Cc1cc(C(=O)COC(=O)c2ccc[nH]c2=O)c(C)n1C	i	i	i	i	i	i
CCOC(=O)c1ccc(NC(=O)Cn2ncc(Cl)c(Cl)c2=O)cc1	i	-100	i	18µM	i	40µM
Cc1cccnc1N=O	nt	i	nt	nt	nt	nt
Cc1cc(C)c(OCC(=O)N2CC=C(c3ccccc3)CC2)c(C)c1	i	-67	nt	i	i	i
C[C@H]1CN([C@@H](C)CO)C(=O)CCCn2cc(nn2)CO[C@@H]1CN(C)C(=O)c1ccccc1	nt	i	nt	nt	nt	nt
COc1ccc(C)cc1NC(=O)COCc1cc(-c2ccc(F)cc2)on1	nt	i	nt	i	i	i
Cc1ccc(Oc2c(C(N)=O)cc([N+](=O)[O-])cc2[N+](=O)[O-])cc1	i	i	i	11µM	i	?
COc1cccc(NC(=O)Cn2c(=O)n(Cc3nc(-c4ccccc4)no3)c(=O)c3ccccc32)c1	nt	i	nt	i	i	i
CCOc1ccccc1CNC(=O)CCCn1nc(C)c2sc3ccccc3c2c1=O	nt	i	nt	i	i	i
CC(=O)N1CCc2cc(NC(=O)C3(C)CCN3Cc3ccccc3Cl)ccc21 (configuration not stated)	i	-78	nt	nt	i	i
Cc1cc(C)nc(OC(=O)c2ccc(Cl)cc2Cl)n1	nt	-101.6	i	22.4µM	nt	nt
OCCC1CN(C/C=C/c2ccco2)CCN1Cc1ccccc1 (configuration not stated)	i	i	i	20µM	i	i
c1ccc(C(c2ccccc2)N2CCN(Cc3nc(-c4cnccn4)no3)CC2)cc1	i	i	i	25.1µM	i	i
Fc1ccc(-n2nnnc2-c2cnc(-c3cccs3)nc2C(F)(F)F)cc1	i	-86.2	i	i	i	15.8µM
COc1cc(OC)c(C=CC(=O)c2ccccc2O)c(OC)c1	i	-64.0	nt	nt	i	i
COc1ccc(N2C(=O)CC(N3CCN(c4cccc(Cl)c4)CC3)C2=O)cc1 (configuration not stated)	i	i	i	i	i	i
O=c1sc2ccccc2c(=O)n1Cc1ccccc1F	i	?	i	i	i	i
O=C(CSc1ncnc2[nH]ncc12)Nc1nc(-c2ccc(F)c(F)c2)cs1	i	-90	i	i	i	14µM
O=C(CCN1CCCCC1)Nc1cccc(Cl)c1	i	i	i	i	i	i
CCCNC(=O)COC(=O)/C=C/c1ccco1	i	i	i	45µM	i	i
O=C(Cc1ccccc1)OC(COCc1ccccc1)CN1CCOCC1 (configuration not stated)	i	-88	i	i	i	i
CCN(CC)CCCNC(=O)Cn1c(-c2cccs2)cc2cc(Cl)ccc21	nt	i	nt	i	i	i
COc1ccc2c(c[n+](C)c3c4cc5c(cc4ccc23)OCO5)c1OC	nt	nt	?	nt	nt	10µM
